{"source": "PubChem BioAssay (Tox21)", "note": "Inconclusive results are not listed. Entries that show only a call come without a potency. The source holds several records for some structures; these can differ, active in one and inactive in another. Activity calls are given as the source filed them. The call rests on the fitted dose curve; in most records, active means well fitted activation curve with a large enough effect in the signal ratio in the repeat runs (not every such curve was filed as active); inconclusive means weak or mixed curves, or effect the other way; inactive means no such curve, though single readings can be large or run the other way; the % refers to the signal ratio. Potency means the concentration at half of the fitted maximal effect.", "data": [{"target": "Peroxisome proliferator-activated receptor gamma (Homo sapiens) (UniProt P37231)", "sequence (P37231 whole entry, looked up)": "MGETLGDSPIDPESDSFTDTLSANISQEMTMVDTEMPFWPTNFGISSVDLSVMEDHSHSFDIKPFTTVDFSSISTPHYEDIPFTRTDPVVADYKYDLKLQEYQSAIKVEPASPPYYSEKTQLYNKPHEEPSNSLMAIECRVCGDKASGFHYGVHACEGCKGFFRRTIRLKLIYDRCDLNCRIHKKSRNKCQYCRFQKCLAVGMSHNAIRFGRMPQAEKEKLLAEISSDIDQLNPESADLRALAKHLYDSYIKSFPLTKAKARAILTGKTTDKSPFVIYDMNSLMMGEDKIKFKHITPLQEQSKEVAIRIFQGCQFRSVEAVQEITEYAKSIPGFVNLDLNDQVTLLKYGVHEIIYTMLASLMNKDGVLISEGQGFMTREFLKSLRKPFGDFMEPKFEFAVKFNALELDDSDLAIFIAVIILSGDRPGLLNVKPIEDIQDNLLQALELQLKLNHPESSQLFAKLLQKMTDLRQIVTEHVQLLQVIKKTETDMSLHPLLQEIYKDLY", "experiment": "qHTS assay to identify small molecule agonists of the peroxisome proliferator-activated receptor gamma (PPARg) signaling pathway (AID 743094)", "details": "HEK293H PPARg-UAS-bla, beta-lactamase FRET ratio, 17 h; series mostly up to 57 µM; activation: at the top concentration", "description": "U.S. Tox21 Program National Center for Advancing Translational Sciences [NCATS] NIH Chemical Genomics Center [NCGC] U.S. Environmental Protection Agency [EPA] National Institutes of Environmental Health Sciences [NIEHS] National Toxicology Program [NTP] U.S. Food and Drug Administration [FDA] Tox21 Assay Overview: The peroxisome proliferator-activated receptors (PPARs) are lipid-activated transcription factors of the nuclear receptor superfamily with three distinct subtypes namely PPAR alpha, PPAR delta (also called PPAR beta) and PPAR gamma (PPARg). All these subtypes heterodimerize with Retinoid X receptor (RXR) and these heterodimers regulate transcription of various genes. PPAR-gamma receptor (glitazone receptor) is involved in the regulation of glucose and lipid metabolism. To identify the compounds that activate PPAR-gamma signaling, GeneBLAzer PPAR gamma UAS-bla HEK293H cell line (Invitrogen, Carlsbad, CA, USA) containing a beta-lactamase reporter gene under control of the control of an upstream activator sequence (UAS) stably integrated into HEK293H cells was used to screen Tox21 compound library.\nTox21 Assay Protocol Summary: PPARg-bla cells were dispensed at 3000 cells/6uL/well in 1536-well black wall/clear bottom plates using a Multidrop Combi (Thermo Fisher Scientific, Waltham, MA) dispenser. After the assay plates were incubated at 37C and 5% CO2 for 5 h, 23 nL of compounds dissolved in DMSO, positive controls or DMSO only was transferred to the assay plate by a Pintool station (Kalypsys, San Diego, CA). The assay plates were incubated at 37C for 17 h. After 1 uL of LiveBLAzerTM B/G FRET substrate was added using a Bioraptr Flying Reagent Dispenser (FRD) workstation (Beckman Coulter, Indianapolis, IN, USA), the plates were incubated at room temperature for 1 h, and fluorescence intensity was measured by an Envision plate reader (PerkinElmer, Shelton, CT).", "values": [{"smiles": "CC(=O)Nc1ccc(CC(=O)O)cc1", "Potency": "inactive"}, {"smiles": "CO[Si](CCCNCCN)(OC)OC", "Potency": "inactive"}, {"smiles": "O=C1C(N(CO)C(=O)NCO)N(CO)C(=O)N1CO", "note": "(stereo not given)", "Potency": "inactive"}, {"smiles": "OCc1ccc(Cl)cc1Cl", "Potency": "inactive"}, {"smiles": "CCCCCCCCO", "Potency": "inactive"}, {"smiles": "CCCCCCCC(=O)O", "Potency": "inactive"}, {"smiles": "Cc1cc(C)c(O)c(C)c1", "Potency": "inactive"}, {"smiles": "O=[N+]([O-])c1cc(C(F)(F)F)ccc1Cl", "Potency": "inactive"}, {"smiles": "CCc1cccc(O)c1", "Potency": "inactive"}, {"smiles": "CCCOC(=O)NCCCN(C)C", "Potency": "inactive"}, {"smiles": "C=CC(C)(C)C", "activation": "0.0705% (inactive)"}, {"smiles": "CN=C(NC#N)NCCSCc1nc[nH]c1C", "Potency": "inactive"}, {"smiles": "C1CCCNCC1", "Potency": "inactive"}, {"smiles": "Cc1ccc(C(C)C)cc1", "activation": "-0.83% (inactive)"}, {"smiles": "O=C1OC(=O)c2c(Cl)c(Cl)c(Cl)c(Cl)c21", "Potency": "inactive"}, {"smiles": "Cc1ccccc1C=O", "Potency": "inactive"}, {"smiles": "CC(=O)OC/C=C(\\C)CCC=C(C)C", "Potency": "inactive"}, {"smiles": "Cc1cc(CC(=O)O)n(C)c1C(=O)c1ccc(Cl)cc1", "Potency": "inactive"}, {"smiles": "Cc1ccc(C)c(S(=O)(=O)O)c1", "Potency": "inactive"}, {"smiles": "Nc1nc(N)c2nc(-c3ccccc3)c(N)nc2n1", "Potency": "23.9 µM (active)"}, {"smiles": "CCCCCCCCCCCC(=O)N(C)CC(=O)O", "Potency": "15 µM (active)", "activation": "0.467% [at 7.08 µM] (inactive)"}, {"smiles": "OCC(CO)(CO)CO", "Potency": "inactive"}, {"smiles": "CC(COCC(C)OC(=O)c1ccccc1)OC(=O)c1ccccc1", "note": "(stereo not given)", "Potency": "inactive"}, {"smiles": "CC(=O)C(C)C", "Potency": "inactive"}, {"smiles": "O=Cc1ccc(CO)o1", "activation": "-5.77% (inactive)"}, {"smiles": "COc1c2ccoc2cc2oc(=O)ccc12", "activation": "0.982% (inactive)"}, {"smiles": "CC(=O)c1nccs1", "Potency": "inactive"}, {"smiles": "CC(C)c1ccc(C(C)C)cc1", "Potency": "inactive"}, {"smiles": "C=C(CC(=O)O)C(=O)O", "Potency": "inactive"}, {"smiles": "CC1=CC(=O)CC(C)(C)C1", "Potency": "inactive"}, {"smiles": "C=C1C[C@]23C[C@@]1(O)CC[C@H]2[C@@]12C=C[C@H](O)[C@@](C)(C(=O)O1)[C@H]2[C@@H]3C(=O)O", "Potency": "inactive"}, {"smiles": "OC1CCCCC1", "Potency": "inactive"}, {"smiles": "O=C1O[C@H]([C@H](O)CO)C(O)=C1O", "Potency": "inactive"}, {"smiles": "CCCN(CCC)C(=O)SCC", "Potency": "inactive"}, {"smiles": "O=C(Cl)c1ccc(C(=O)Cl)cc1", "Potency": "inactive"}, {"smiles": "OB(O)O", "Potency": "inactive"}, {"smiles": "N#CCC(=O)O", "Potency": "inactive"}, {"smiles": "CC(=O)OC(C)(C)C1CC=C(C)CC1", "note": "(stereo not given)", "Potency": "inactive"}, {"smiles": "COC(=O)OC", "Potency": "inactive"}]}]}
